The source of these data is PubChem BioAssay AID1210 (NMMLSC, 2008).

Calls of active or inactive are those of the source.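 Rule for the calls: active = blocks over 70% of labeled estradiol binding at 10 µM, or over a set limit at 100 nM; inactive = the rest.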

Sequence of Estrogen receptor beta (Homo sapiens) (Q92731 whole entry, looked up): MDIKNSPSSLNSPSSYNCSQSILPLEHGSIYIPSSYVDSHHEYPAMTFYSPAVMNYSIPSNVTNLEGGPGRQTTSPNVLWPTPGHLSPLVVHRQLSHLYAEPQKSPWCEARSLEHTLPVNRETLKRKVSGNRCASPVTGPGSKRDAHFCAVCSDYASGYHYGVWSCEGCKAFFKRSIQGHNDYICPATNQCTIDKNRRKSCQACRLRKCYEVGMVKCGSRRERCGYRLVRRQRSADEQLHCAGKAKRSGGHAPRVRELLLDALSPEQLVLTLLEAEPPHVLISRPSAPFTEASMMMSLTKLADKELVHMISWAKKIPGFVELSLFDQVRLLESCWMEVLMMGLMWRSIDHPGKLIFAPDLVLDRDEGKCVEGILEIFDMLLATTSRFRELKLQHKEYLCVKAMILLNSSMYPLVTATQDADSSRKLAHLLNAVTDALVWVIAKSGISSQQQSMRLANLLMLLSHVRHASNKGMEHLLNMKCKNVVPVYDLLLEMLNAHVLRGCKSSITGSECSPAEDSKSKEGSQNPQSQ

The test concerns the target Estrogen receptor beta (Homo sapiens) (UniProt Q92731). Kind of test: ERbeta ligand binders by competition, primary screen, cell-based, Cos7 ERbeta-GFP, flow cytometry (AID 1210).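 Note: 0% = DMSO vehicle wells and 100% = complete loss of labeled estradiol signal.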 Conditions: fluorescent estrogen binding, at 10 µM, stronger effect = higher value. (In general: In flow cytometry, cells or beads pass a laser one at a time.)
Turning to `Cc1ccc(-c2nnc(-c3ccc(NC(=O)c4ccco4)cc3)o2)cc1`, the inhibition is 54% (inactive). For the compound `COc1cc(C2C3C(C)N(C)C(=O)N(C)C3N(C)C(=O)N2C)ccc1O` (centres undefined), the inhibition was 12% (inactive). Take `O=C(NC1CC1)c1ccc2c(c1)C1C3CCC(C3)C1C(c1ccccc1)N2` (centres undefined): the inhibition was 0% (inactive). The result for `Cn1c(C(=O)Nc2ccc3c(c2)OCO3)cc2c(=O)n(C)c3ccccc3c21` reads 42% (inactive); that for `COc1ccc(-n2c(SCC(=O)Nc3nccs3)nc3sc4c(c3c2=O)CCN(C)C4)cc1`, 41% (inactive); that for `CCCCc1cc(=O)oc2c(C)c(O)ccc12`, 7% (inactive). Regarding `CCOC(=O)COc1cc2oc(=O)c3c(c2cc1CC)CCCC3`, the inhibition was 23% (inactive). Then `Cc1ccn2c(NCc3ccc4c(c3)OCO4)c(-c3ccc(O)cc3)nc2c1`, with 41% (inactive); and `Cn1c(SCC(=O)N2c3ccccc3CCc3ccccc32)nnc1-c1cc2ccccc2cc1O`, with 19% (inactive). Take `N#Cc1c(NCCN)nc(NCc2ccccc2)c2c1CCN(Cc1ccccc1)C2`: the inhibition was 42% (inactive). Then `CSC(=O)CNC1(Cc2ccc(O)cc2)CCCCC1`, with 87% (active). `O=C1CC(c2ccncc2)c2cc3c(cc2N1)OCCO3` (centres undefined): the inhibition was 14% (inactive). On to `COc1cc([N+](=O)[O-])cc2c1NC(c1ccccc1)C1CC=CC21` (centres undefined), for which the inhibition is 10% (inactive). The result for `COc1ccc(-c2nc(C(N)=O)c3[nH]c(=O)n(-c4cccc(Cl)c4)c3n2)cc1OC` reads 13% (inactive); that for `CCOc1ccc(N=C2NC(=O)S/C2=C\c2ccc(OC)cc2)cc1`, 47% (inactive). Then `CC1CCC2(C)c3[nH]c4ccccc4c3CCN2C1=O` (centres undefined), with 7% (inactive); and `CC1CCN(Cc2c(O)ccc3c4c(c(=O)oc23)CCC4)CC1`, with 21% (inactive). For `CC(=O)Oc1ccc2c(c1)CCC1C2C(O)CC2(C)C(=O)CCC12` (centres undefined), the inhibition is 77% (active). The result for `COc1ccc(Oc2ccc3c(c2)c2c4n3CCNC4CCC2)cc1` (centres undefined) reads 7% (inactive); that for `COc1cc(-c2nc3ccc4ccccc4c3c3c2CCC3)cc(OC)c1O`, 64% (inactive); that for `CCc1cc2c3c(c(=O)oc2cc1OC)CCCC3`, 18% (inactive). Take `CCOc1ccc(NS(=O)(=O)c2ccc3c(c2)[C@H]2C=CC[C@H]2[C@@H](c2ccc([N+](=O)[O-])cc2)N3)cc1`: the inhibition was 1% (inactive). Then `O=C(OC1CCCCC1)c1ccc2c(c1)C1C=CCC1C(C(=O)O)N2` (centres undefined), with 7% (inactive); and `COc1ccc2c(c1)C1OCCC1C(c1ccco1)N2` (centres undefined), with 39% (inactive). The result for `O=C(O)c1ccc2c(c1)C1C=CCC1C(c1cccc([N+](=O)[O-])c1)N2` (centres undefined) reads 33% (inactive); that for `CC(=O)c1ccc2c(c1)C1C=CCC1C(c1cccc([N+](=O)[O-])c1)N2` (centres undefined), 0% (inactive); that for `CCCOc1cc(OCCC)c2c3c(c(=O)oc2c1)CCCC3`, 20% (inactive).

`CC(=O)c1ccc2c(c1)C1C=CCC1C(c1ccncc1)N2` (centres undefined): the inhibition is 11% (inactive). Turning to `COc1cc([N+](=O)[O-])cc2c1NC(c1ccccc1Cl)C1CC=CC21` (centres undefined), the inhibition was 20% (inactive). Then `CCOc1cc2c(c([N+](=O)[O-])c1)NC(c1ccccc1)C1CC=CC21` (centres undefined), with 17% (inactive); and `COc1ccc(NS(=O)(=O)c2ccc3c(c2)[C@H]2C=CC[C@H]2[C@@H](c2ccc(C(=O)O)cc2)N3)cc1`, with 88% (active); and `COc1cc2c(c([N+](=O)[O-])c1)NC(c1ccc(Br)cc1)C1CC=CC21` (centres undefined), with 8% (inactive). The result for `Cc1ccc(-n2cc3c(c(C#N)c2=N)CC(C)(C)CC3=O)cc1` reads 22% (inactive); that for `O=c1oc2cc(O)ccc2c2c1CCC2`, 8% (inactive). Then `c1coc(C2Nc3ccccc3C3OCCC23)c1` (centres undefined), with 0% (inactive). For the compound `CCOc1ccccc1-c1nc(-c2ccc(NC(=O)c3ccc(Br)o3)cc2)no1`, the inhibition was 37% (inactive). The result for `Cc1cc(C(C)CO)cc(C(C)(C)C)c1O` (centres undefined) reads 19% (inactive); that for `COc1ccc(C2(CNCC(N)=O)CCCC2)cc1OC`, 7% (inactive); that for `CCOC(=O)Cc1csc(NC(=O)Cc2cccs2)n1`, 25% (inactive).

Broadly, the inhibition is the percentage by which the read-out fell short of the control.
